# Laboratory results taken from PubChem BioAssay (EPA / NIEHS).
# Results filed as inconclusive are left out. Calls of active or inactive are those of the source. Rule for the calls, unless noted: active = hit-call score of the fitted dose curve at least 0.9, where 1 is the maximum; inactive = score below 0.9.
# Columns and labels:
# [1] = ATG_PBREM_CIS: Attagene CIS-FACTORIAL HepG2 Assay for human Phenobarbital-responsive Enhancer Module (PBREM) (AID 2282955); conditions: HepG2 PBREM cis-reporter, Attagene multiplexed transcription; actives raise or lower the signal
# Method in brief: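 HepG2, transient MRTU transfection, 24 h dosing; RNA → oligo(dT) RT → PCR → 6-FAM extension → HpaI → CE. Bidirectional fit vs DMSO.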
# [2] = molecular target: Paired box protein Pax-6 (Homo sapiens) (UniProt P26367); assay: ATG_Pax6_CIS: Attagene CIS-FACTORIAL HepG2 Assay for human Paired Box 6 (PAX6) (AID 2282956); conditions: HepG2 CIS-FACTORIAL PAX6 reporter transcription, RNA readout; actives raise or lower the signal
# Method in brief: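 HepG2 cells transiently transfected with multiplexed cis-promoter reporter units (endogenous TF activity) were dosed for 24 h. Reporter mRNA was quantified by RT-PCR, 6-FAM labeling, HpaI digestion and capillary electrophoresis; bidirectional fitting versus DMSO baseline.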
# [3] = ATG_PXRE_CIS: Attagene CIS-FACTORIAL HepG2 Assay for human Pregnane X Receptor Element (PXRE) (AID 2282957); conditions: HepG2 Attagene CIS-FACTORIAL PXRE reporter, mRNA; actives raise or lower the signal
# Method in brief: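 Cis-element reporter mRNA in human hepatoma HepG2 cells is measured 24 h post-dosing by RT-PCR, primer-extension labeling and capillary electrophoresis; gain or loss of signal is fitted relative to DMSO.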
# [4] = ATG_PPRE_CIS: Attagene CIS-FACTORIAL HepG2 Assay for human Peroxisome Proliferator-activated Response Element (PPRE) (AID 2282958); conditions: HepG2 PPRE cis-element reporter, Attagene transcription factor profiling; actives raise or lower the signal
# Method in brief: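 Transcript-level reporter induction in transfected HepG2 cells after 24 h chemical exposure, quantified by fluorescence from RT-PCR products separated by capillary electrophoresis.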
# [5] = ATG_RORE_CIS: Attagene CIS-FACTORIAL HepG2 Assay for human RAR-related Orphan Receptor Element (RORE) (AID 2282959); conditions: HepG2 Attagene cis-factorial RORE reporter, mRNA; actives raise or lower the signal
# Method in brief: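 Multiplexed reporter assay measuring mRNA induction from a cis promoter element in transiently transfected HepG2 cells after 24 h treatment. Detection via RT-PCR and capillary electrophoresis fluorescence; DMSO serves as baseline.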
# [6] = molecular target: Transcription factor Sp1 (Homo sapiens) (UniProt P08047); assay: ATG_Sp1_CIS: Attagene CIS-FACTORIAL HepG2 Assay for human Specificity Protein 1 (Sp1) (AID 2282961); conditions: HepG2 Sp1 cis-reporter transcription, actives raise or lower the signal
# Method in brief: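 Measures mRNA induction of an Sp1-linked reporter in HepG2 cells 24 h post-dosing. Multiplexed reporters read by RT-PCR and capillary electrophoresis; DMSO serves as negative control and baseline.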
# [7] = ATG_SREBP_CIS: Attagene CIS-FACTORIAL HepG2 Assay for human Sterol Regulatory Element Binding (SREBP) (AID 2282962); conditions: HepG2 Attagene cis-factorial SREBP reporter, mRNA; actives raise or lower the signal
# Method in brief: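 HepG2 cells transiently transfected with multiplexed cis-element reporter units report endogenous transcription factor activity. After 24 h of chemical exposure, reporter mRNA was quantified by RT-PCR, 6-FAM labelling, HpaI digestion and capillary electrophoresis; bidirectional fits used DMSO as baseline.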
# [8] = molecular target: Signal transducer and activator of transcription 3 (Homo sapiens) (UniProt P40763); assay: ATG_STAT3_CIS: Attagene CIS-FACTORIAL HepG2 Assay for human Signal Transducer and Activator of Transcription 3 (STAT3) (AID 2282963); conditions: HepG2, Attagene cis-factorial STAT3 reporter transcription; actives raise or lower the signal
# Method in brief: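 Transcript-level reporter assay. HepG2 transient MRTU transfection, 24 h exposure, fluorescence detection after RT-PCR and CE; DMSO baseline.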
# [9] = ATG_TA_CIS: Attagene CIS-FACTORIAL HepG2 Assay for human TA Basal Promoter (AID 2282964); conditions: HepG2 Attagene CIS-factorial TA basal promoter reporter; actives raise or lower the signal
# Method in brief: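 Steps: transfect HepG2 with MRTUs; dose 24 h; isolate RNA, DNase-treat, reverse-transcribe; PCR and FAM-label reporter cDNA; digest with HpaI 2h at 37 C; run capillary electrophoresis. Activity fitted both directions against DMSO.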
# [10] = ATG_TCF_b_cat_CIS: Attagene CIS-FACTORIAL HepG2 Assay for human T-Cell-Factor with beta-catenin (TCF/b-cat) (AID 2282965); conditions: HepG2 TCF/beta-catenin cis-reporter transcription, actives raise or lower the signal
# Method in brief: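 HepG2 cells transiently transfected with multiple cis-promoter-regulated reporter transcription units, so endogenous transcription factor activity is measured. Reporter mRNA read 24 hours after dosing by RT-PCR, fluorescent labelling and capillary electrophoresis; bidirectional fitting against DMSO.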
# [11] = ATG_TAL_CIS: Attagene CIS-FACTORIAL HepG2 Assay for human TAL Basal Promoter (AID 2282966); conditions: HepG2 Attagene cis-factorial TAL promoter reporter; actives raise or lower the signal;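 note: background control endpoint measuring basal TAL promoter reporter mRNA not a specific factor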
# Method in brief: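 In this cell-based multiplex, HepG2 liver cells bearing cis-promoter reporter constructs are dosed for 24 hours. Total RNA is reverse-transcribed and amplified, labelled fragments are sized by capillary electrophoresis, and signal changes are fitted bidirectionally versus DMSO.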
# [12] = ATG_TGFb_CIS: Attagene CIS-FACTORIAL HepG2 Assay for human Transforming Growth Factor (TGF) (AID 2282967); conditions: HepG2 Attagene CIS TGFb reporter, mRNA transcription; actives raise or lower the signal
# Method in brief: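 Cells were dosed for 24 hours, after which total RNA was reverse-transcribed and reporter sequences amplified, labeled and sized by capillary electrophoresis. Activity was fitted in both directions against DMSO.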
# [13] = molecular target: Nuclear receptor subfamily 1 group I member 3 (Homo sapiens) (UniProt Q14994); assay: ATG_CAR_TRANS: Attagene TRANS-FACTORIAL HepG2 Assay for human Constitutive Androstane Receptor (CAR) (AID 2282969; active = hit-call score of the fitted dose curve at least 0.9, where 1 is the maximum;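 note: activators raise reporter mRNA above DMSO so AC50 marks induction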); conditions: HepG2 Attagene TRANS-FACTORIAL CAR reporter
# Method in brief: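 HepG2 cells transiently transfected with multiplexed GAL4-UAS reporter units expressing chimeric NR-Gal4 proteins; compound exposure 24 h. Reporter mRNA measured by RT-PCR, 6-FAM labelling, HpaI digestion and capillary electrophoresis; gain-of-signal fitted against DMSO baseline.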
# [14] = molecular target: Estrogen receptor (Homo sapiens) (UniProt P03372); assay: ATG_ERa_TRANS: Attagene TRANS-FACTORIAL HepG2 Assay for human Estrogen Receptor alpha (ERa) (AID 2282970; active = hit-call score of the fitted dose curve at least 0.9, where 1 is the maximum); conditions: HepG2 Attagene TRANS ERa GAL4 reporter, mRNA
# Method in brief: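 After 24 h of compound treatment, RNA from HepG2 cells bearing transfected GAL4-UAS reporter constructs is converted to cDNA, amplified and fluorescently labelled. Capillary electrophoresis resolves the ERa-linked reporter; DMSO serves as negative control.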
# [15] = molecular target: X-box-binding protein 1 (Homo sapiens) (UniProt P17861); assay: ATG_Xbp1_CIS: Attagene CIS-FACTORIAL HepG2 Assay for human X-box Binding Protein 1 (XBP1) (AID 2282972); conditions: HepG2 XBP1 cis-element reporter, Attagene multiplex; actives raise or lower the signal
# Method in brief: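 HepG2 cells transiently transfected with cis-regulated multiple reporter transcription units; endogenous transcription factor activity measured 24 hours after chemical dosing. Reporter mRNA quantified by RT-PCR, 6-FAM primer extension, HpaI digestion and capillary electrophoresis; bidirectional fitting versus DMSO.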
# [16] = ATG_M_19_TRANS: Attagene TRANS-FACTORIAL HepG2 Assay for M19 Transcription Factor (Internal Marker) (AID 2282974; active = hit-call score of the fitted dose curve at least 0.9, where 1 is the maximum); conditions: HepG2 Attagene TRANS-FACTORIAL M19 internal marker reporter
# Method in brief: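 After transfection of HepG2 with GAL4-UAS-driven reporter constructs, cells are dosed for 24 h. Total RNA is reverse-transcribed, reporter sequences PCR-amplified and labelled, then HpaI-digested and sized by capillary electrophoresis.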
# [17] = ATG_VDRE_CIS: Attagene CIS-FACTORIAL HepG2 Assay for human Vitamin D Receptor Element (VDRE) (AID 2282968); conditions: HepG2 VDRE cis-reporter transcription, actives raise or lower the signal
# Method in brief: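 RT-PCR/CE readout of reporter mRNA; HepG2, transient transfection, 24 h dosing; DMSO baseline; bidirectional analysis.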
# [18] = molecular target: Steroid hormone receptor ERR1 (Homo sapiens) (UniProt P11474); assay: ATG_ERRa_TRANS: Attagene TRANS-FACTORIAL HepG2 Assay for human Estrogen-Related Receptor alpha (ERRa) (AID 2282971; active = hit-call score of the fitted dose curve at least 0.9, where 1 is the maximum); conditions: HepG2 Attagene TRANS reporter, ERRa transactivation
# Method in brief: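 Transfected HepG2, 24 h dosing, ERRa-Gal4 chimera driving GAL4-UAS reporter. Readout: reporter mRNA via RT-PCR plus capillary electrophoresis (fluorescence). Positive direction vs DMSO control.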
# Chain of Estrogen receptor (Homo sapiens) (P03372 whole entry, looked up, the tested form may be a part): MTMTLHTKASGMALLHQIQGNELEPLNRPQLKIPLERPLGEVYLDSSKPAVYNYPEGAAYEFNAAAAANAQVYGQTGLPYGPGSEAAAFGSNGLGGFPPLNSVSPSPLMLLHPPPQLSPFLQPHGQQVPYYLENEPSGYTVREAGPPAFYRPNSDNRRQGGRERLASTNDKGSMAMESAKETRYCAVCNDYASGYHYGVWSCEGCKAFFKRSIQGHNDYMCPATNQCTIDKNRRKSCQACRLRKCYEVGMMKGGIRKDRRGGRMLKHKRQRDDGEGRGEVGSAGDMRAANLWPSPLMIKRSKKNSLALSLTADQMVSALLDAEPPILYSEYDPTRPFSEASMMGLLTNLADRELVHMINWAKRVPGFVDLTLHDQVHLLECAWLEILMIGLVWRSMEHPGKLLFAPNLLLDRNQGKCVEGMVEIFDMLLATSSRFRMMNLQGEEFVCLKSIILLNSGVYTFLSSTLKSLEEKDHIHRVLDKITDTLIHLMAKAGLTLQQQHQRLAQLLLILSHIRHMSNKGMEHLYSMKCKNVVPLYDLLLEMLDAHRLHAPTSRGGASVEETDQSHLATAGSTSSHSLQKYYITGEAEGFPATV
# Chain of Paired box protein Pax-6 (Homo sapiens) (P26367 whole entry, looked up): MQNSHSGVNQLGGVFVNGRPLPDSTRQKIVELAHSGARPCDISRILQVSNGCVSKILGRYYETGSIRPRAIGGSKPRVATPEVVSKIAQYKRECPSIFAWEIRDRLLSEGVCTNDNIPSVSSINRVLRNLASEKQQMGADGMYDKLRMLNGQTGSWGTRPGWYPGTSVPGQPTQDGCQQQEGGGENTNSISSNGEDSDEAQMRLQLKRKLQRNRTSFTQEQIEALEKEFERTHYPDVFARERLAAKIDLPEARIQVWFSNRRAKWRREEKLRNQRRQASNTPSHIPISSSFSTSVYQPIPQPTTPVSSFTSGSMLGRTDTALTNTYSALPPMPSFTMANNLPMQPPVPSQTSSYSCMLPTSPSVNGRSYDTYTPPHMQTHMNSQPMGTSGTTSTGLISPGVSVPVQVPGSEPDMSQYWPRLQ
# Chain of Transcription factor Sp1 (Homo sapiens) (P08047 whole entry, looked up): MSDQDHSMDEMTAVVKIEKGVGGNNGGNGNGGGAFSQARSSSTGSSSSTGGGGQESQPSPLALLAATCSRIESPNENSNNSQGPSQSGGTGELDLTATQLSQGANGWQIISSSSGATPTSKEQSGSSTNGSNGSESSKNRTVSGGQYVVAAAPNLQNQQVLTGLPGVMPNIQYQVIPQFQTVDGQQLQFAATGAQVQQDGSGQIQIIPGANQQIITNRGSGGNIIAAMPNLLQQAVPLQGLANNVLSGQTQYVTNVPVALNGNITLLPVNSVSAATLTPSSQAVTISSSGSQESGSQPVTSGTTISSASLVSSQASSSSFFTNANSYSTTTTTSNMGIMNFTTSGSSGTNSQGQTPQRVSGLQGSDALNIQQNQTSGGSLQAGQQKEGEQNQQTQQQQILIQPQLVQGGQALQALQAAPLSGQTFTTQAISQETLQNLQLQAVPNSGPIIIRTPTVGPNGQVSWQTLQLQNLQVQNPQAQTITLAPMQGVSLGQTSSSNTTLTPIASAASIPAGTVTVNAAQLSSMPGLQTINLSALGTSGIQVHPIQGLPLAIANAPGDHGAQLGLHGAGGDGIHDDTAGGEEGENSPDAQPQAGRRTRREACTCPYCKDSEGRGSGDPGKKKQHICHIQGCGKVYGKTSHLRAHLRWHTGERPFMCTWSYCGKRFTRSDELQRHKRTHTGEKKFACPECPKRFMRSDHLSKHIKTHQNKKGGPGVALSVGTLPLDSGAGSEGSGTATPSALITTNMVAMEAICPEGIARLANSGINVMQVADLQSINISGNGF
# Chain of Nuclear receptor subfamily 1 group I member 3 (Homo sapiens) (Q14994 whole entry, looked up, the tested form may be a part): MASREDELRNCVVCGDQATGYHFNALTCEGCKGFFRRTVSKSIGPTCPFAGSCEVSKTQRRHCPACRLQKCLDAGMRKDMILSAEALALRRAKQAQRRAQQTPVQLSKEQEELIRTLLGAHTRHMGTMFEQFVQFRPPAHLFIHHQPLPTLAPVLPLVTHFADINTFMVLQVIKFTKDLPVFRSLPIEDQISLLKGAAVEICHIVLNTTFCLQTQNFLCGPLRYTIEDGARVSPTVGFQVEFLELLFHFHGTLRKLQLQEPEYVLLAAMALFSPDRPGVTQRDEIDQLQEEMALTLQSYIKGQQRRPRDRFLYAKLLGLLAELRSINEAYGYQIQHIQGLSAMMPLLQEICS
# Chain of X-box-binding protein 1 (Homo sapiens) (P17861 whole entry, looked up): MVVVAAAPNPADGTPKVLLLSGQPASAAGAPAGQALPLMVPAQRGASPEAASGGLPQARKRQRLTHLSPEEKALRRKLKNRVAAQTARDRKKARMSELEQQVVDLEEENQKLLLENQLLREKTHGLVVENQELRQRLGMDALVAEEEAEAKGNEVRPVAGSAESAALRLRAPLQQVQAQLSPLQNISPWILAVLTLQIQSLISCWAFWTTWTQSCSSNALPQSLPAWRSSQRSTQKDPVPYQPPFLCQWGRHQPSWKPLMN
# Chain of Signal transducer and activator of transcription 3 (Homo sapiens) (P40763 whole entry, looked up): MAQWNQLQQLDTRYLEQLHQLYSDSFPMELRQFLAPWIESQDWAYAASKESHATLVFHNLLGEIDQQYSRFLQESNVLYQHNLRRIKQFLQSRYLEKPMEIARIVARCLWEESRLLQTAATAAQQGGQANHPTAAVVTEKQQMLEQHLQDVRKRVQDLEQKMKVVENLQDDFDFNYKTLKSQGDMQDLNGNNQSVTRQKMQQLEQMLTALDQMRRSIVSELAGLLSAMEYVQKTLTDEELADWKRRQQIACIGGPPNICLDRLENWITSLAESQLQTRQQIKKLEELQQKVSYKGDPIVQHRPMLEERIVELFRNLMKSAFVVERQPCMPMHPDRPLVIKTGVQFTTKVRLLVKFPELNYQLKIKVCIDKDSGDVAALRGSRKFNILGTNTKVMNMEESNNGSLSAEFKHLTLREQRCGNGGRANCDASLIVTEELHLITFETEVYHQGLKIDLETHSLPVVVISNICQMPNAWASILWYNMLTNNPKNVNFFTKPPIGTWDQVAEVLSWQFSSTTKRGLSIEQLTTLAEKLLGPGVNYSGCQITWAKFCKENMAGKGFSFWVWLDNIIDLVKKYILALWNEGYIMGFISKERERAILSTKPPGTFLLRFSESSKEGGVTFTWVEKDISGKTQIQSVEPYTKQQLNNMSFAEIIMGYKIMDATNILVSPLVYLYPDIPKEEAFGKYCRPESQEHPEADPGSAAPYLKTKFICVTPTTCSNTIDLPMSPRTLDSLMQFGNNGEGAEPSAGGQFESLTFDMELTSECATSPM
# Chain of Steroid hormone receptor ERR1 (Homo sapiens) (P11474 whole entry, looked up, the tested form may be a part): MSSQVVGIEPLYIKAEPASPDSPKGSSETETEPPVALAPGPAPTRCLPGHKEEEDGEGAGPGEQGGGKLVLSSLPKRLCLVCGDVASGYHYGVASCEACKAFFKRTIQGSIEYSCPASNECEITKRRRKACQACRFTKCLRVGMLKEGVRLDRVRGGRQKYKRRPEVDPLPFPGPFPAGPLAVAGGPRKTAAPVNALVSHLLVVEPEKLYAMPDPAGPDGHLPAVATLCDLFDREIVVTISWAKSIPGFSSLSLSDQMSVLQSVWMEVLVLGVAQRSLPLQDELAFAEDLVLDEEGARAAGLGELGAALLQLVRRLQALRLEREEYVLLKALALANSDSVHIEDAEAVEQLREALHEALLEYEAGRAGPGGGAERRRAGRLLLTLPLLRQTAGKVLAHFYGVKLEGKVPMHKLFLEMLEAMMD
smiles,measurement,setting,value
CS/C(C)=N/OC(=O)N(C)SN(C)C(=O)O/N=C(\C)SC,outcome,[1],inactive
same,outcome,[2],inactive
same,outcome,[3],inactive
same,outcome,[4],inactive
same,outcome,[5],inactive
same,outcome,[6],inactive
same,outcome,[7],inactive
same,outcome,[8],inactive
same,outcome,[9],inactive
same,outcome,[10],inactive
same,outcome,[11],inactive
same,outcome,[12],inactive
same,outcome,[13],inactive
same,outcome,[14],inactive
same,outcome,[15],inactive
same,outcome,[16],inactive
C#CCOS(=O)OC1CCCCC1Oc1ccc(C(C)(C)C)cc1 (stereo not drawn),AC50,[1],1.39 µM (active)
same,outcome,[2],inactive
same,AC50,[3],0.661 µM (active)
same,outcome,[4],inactive
same,AC50,[5],2.4 µM (active)
same,outcome,[6],inactive
same,outcome,[7],inactive
same,outcome,[8],inactive
same,outcome,[9],inactive
same,outcome,[10],inactive
same,outcome,[11],inactive
same,outcome,[12],inactive
same,outcome,[13],inactive
same,outcome,[14],inactive
same,outcome,[15],inactive
COP(=S)(OC)Oc1nc(Cl)c(Cl)cc1Cl,outcome,[1],inactive
same,outcome,[2],inactive
same,AC50,[3],13.7 µM (active)
same,outcome,[5],inactive
same,outcome,[6],inactive
same,AC50,[7],32 µM (active)
same,outcome,[8],inactive
same,outcome,[9],inactive
same,outcome,[10],inactive
same,outcome,[11],inactive
same,outcome,[12],inactive
same,AC50,[17],27.8 µM (active)
same,outcome,[13],inactive
same,AC50,[14],33.1 µM (active)
same,outcome,[18],inactive
same,outcome,[15],inactive
same,outcome,[16],inactive
